Screening data as filed in PubChem BioAssay.
Rows were chosen to be rich in hits. Some 7.7% of all compounds tested hit in one or more screens of this group.
Giardia FBPA inh: qHTS Assay for Inhibitors of Fructose-1,6-bisphosphate Aldolase from Giardia Lamblia | A8B2U2 | purified Giardia FBPA | Potency, µM (highest dose often 59.6 µM), for inactives: at the highest dose activity, negative = inhibition, actives largely listed as inhibitors | 290,000 tested, 0.71% active; also: potency is read from the fitted curve at half-maximal effect; nearly all actives have a fitted effect of over 55% in size
Target sequence (A8B2U2 whole entry, looked up): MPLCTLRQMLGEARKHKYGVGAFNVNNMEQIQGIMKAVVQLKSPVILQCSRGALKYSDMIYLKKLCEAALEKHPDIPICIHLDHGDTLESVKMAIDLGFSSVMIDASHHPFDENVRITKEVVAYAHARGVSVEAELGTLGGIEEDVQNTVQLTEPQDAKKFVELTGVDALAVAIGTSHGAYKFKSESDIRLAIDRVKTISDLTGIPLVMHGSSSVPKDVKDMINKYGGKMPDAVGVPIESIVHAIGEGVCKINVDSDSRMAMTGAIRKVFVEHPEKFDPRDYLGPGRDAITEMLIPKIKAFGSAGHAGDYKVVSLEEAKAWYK
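40 nM FBPA preincubated 10 min at RT with compound (up to 57.5 uM final), then substrate plus GAPDH/TPI/NAD/arsenate coupling and diaphorase/resazurin added. Fluorescence read after 20 min at RT, 525/598 nm.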
Sm TGR inh: qHTS Assay for the Inhibitors of Schistosoma Mansoni Peroxiredoxins | 360,000 tested, 3% active | Schistosoma mansoni thioredoxin glutathione reductase (TGR), Q962Y6 | AID 485364, 2010 | Potency, µM (top dose mostly 114 µM), inactives show at the highest dose activity change, negative = inhibition, most hits filed as inhibitors | purified TGR, DTNB reduction, TNB absorbance 405 nm; also: potency is read from the fitted curve at half-maximal effect; nearly all actives have a fitted effect of over 60% in size
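TGR 20 nM + NADPH 100 uM (dispensed conc.), cpd preinc 15 min RT; start with NADPH (500 uM addition) then DTNB (15 mM addition). Kinetic TNB absorbance, 405 nm filter. Four-parameter Hill fit across titration.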
TbPYK inhibitor: qHTS of Trypanosoma Brucei Inhibitors | pyruvate kinase (Trypanosoma brucei), Q57TT1 | TbPYK enzyme, Kinase-Glo Plus ATP luminescence, 45 min | Potency, µM (top dose mostly 76.8 µM), for the others: at the highest dose activity, negative = inhibition, usual class: inhibitors | 410,000 tested, 0.12% active; also: potency is read from the fitted curve at half-maximal effect; nearly all actives have a fitted effect of over 50% in size
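Assay buffer: 50 mM TEA pH 7.2, 100 mM KCl, 10 mM MgCl2, 0.05% BSA, 0.01% Tween-20. Pyruvate kinase from T. brucei plus substrate met compound, then ADP (130 uM final). Luminescence was read post 45 min RT.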
FMDV antiviral: High Throughput Screening for Foot and Mouth Disease Virus Antivirals | 410,000 tested, 1.2% active | FMDV antiviral cell-based qHTS | Potency, µM (series often up to 57.9 µM), inactives show top-dose activity change, negative = inhibition, most hits filed as inhibitors | AID 1159524, 2015; calls by dose curve; tested in HEK293T cells; also: read-out not given here; potency is read from the fitted curve at half-maximal effect; nearly all actives have a fitted effect of over 45% in size
RE007 growth inh: qHTS Assay for Inhibitors of the HIV-1 protein Vpr; Potency, µM (doses to about 92.2 µM), for inactives: at the top dose activity change, negative = less growth, actives largely listed as inhibitors; 360,000 tested, 0.21% active; S. pombe RE007 Vpr strain, BacTiter-Glo ATP luminescence, 24 h; active = well fitted falling curve with a large enough effect; inconclusive = small, poorly fitted or top-dose-only effect; inactive = no such curve, though single readings can be large or run the other way; also: potency is read from the fitted curve at half-maximal effect; nearly all actives have a fitted effect of over 50% in size
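Fission yeast strain RE007, carrying one chromosomally integrated HIV-1 vpr copy, was seeded at OD 0.01 in PMG+AL medium with 23 nL pinned compound. After 24 h at 30 °C and 99% humidity, viability was read by BacTiter-Glo luminescence.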
HCMV antiviral: qHTS Assay for inhibitors of the human cytomegalovirus (HCMV). AID 1259415, 2018. 410,000 tested, 4.5% active. HFF cells, HCMV-luciferase reporter, 72 h; active compounds read low. activity change, negative = inhibition, % at 57.5 µM; in the data active = activity change below about -60%; inconclusive = no clear call, values can overlap the other calls; inactive = above about -39%
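Luciferase read-out from HCMV-luciferase-infected HFFs (MOI 1 PFU/cell) 72 h post infection at 37C; compounds added after 16 h cell attachment; activity normalized between buffer-only basal and Salinomycin (10uM) inhibitor controls.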
Active calls of the source: *; ? = inconclusive; · = no result given; + = active, no number; [ ] = dose if it differs, or a comment. Unless noted, calls follow the shape of the dose curve; as a rule, active = well fitted curve in the direction sought with a large enough effect; inconclusive = small, poorly fitted or top-dose-only effect, or another doubt; inactive = no such curve, though single readings can be large; an effect the other way counts as inactive or inconclusive. % is scaled to controls: 0 for no effect and ±100 for the full control effect.

SMILES | Giardia FBPA inh | Sm TGR inh | TbPYK inhibitor | FMDV antiviral | RE007 growth inh | HCMV antiviral
Cc1ccccc1N1CC(c2nc3ccccc3n2CCC2CCCCC2)CC1=O (configuration not stated) | · | -11.0% | -0.4% | ? | · | ?
COc1ccc2c(Sc3ccc(Cl)cc3)c(C(=O)N3CCCCC3)[nH]c2c1 | · | -11.4% | -1.2% | 70.2% | · | -100.7*
CCc1ccc(CCC(=O)Nc2ccc(C(=O)O)cc2)o1 | · | ? | 3.8% | -8.4% | 16.6% | +
COc1ccccc1Nc1nc(-c2sc(NC(=O)C(C)(C)C)nc2C)cs1 | -5.9% | 1.5% | -5.2% | -16.7% | -4.4% | -87.6*
CCOc1ccccc1C(=O)Nc1cnn(Cc2ccc(F)cc2)c1 | -7.9% | 1.8% | -1.6% | -10.3% | -17.1% | -63.4*
Cc1ccc(/C=C2\SC(N3CCN(C(c4ccccc4)c4ccccc4)CC3)=NC2=O)o1 | ? | 35.5µM* | -1.0% | ? | -17.6% | -28.3
O=c1c(-c2ccco2)[n+]([O-])c2ccccc2n1OCc1ccccc1F | -0.1% | ? | 4.2% | -14.4% | -11.8% | -29.9
O=C(NCCc1ccccc1)c1ccc(CSc2nc3ccncc3n2Cc2ccccc2)cc1 | · | 7.8% | 0.2% | -9.0% | · | 28.9
C#CCOCCOCCOCCNc1nc(N2CCN(C(=O)[C@H]([C@@H](C)CC)n3cc([C@@H](N)CC(C)C)nn3)CC2)nc(N2CCN(C(=O)[C@H](Cc3ccc(O)cc3)n3cc([C@@H](N)CC(C)C)nn3)CC2)n1 | 0.8% | 0.0% | 0.0% | -4.9% | 10.1% | 23.7
CCOC(=O)COc1ccc(C)cc1C(=O)c1ccn2nc(-c3ccc(F)cc3)cc2n1 | · | -1.2% | -0.3% | -8.9% | · | -5.8
CCOc1ccccc1N(C)C(=O)c1cc(S(=O)(=O)NCCc2ccc(Cl)cc2)ccc1F | · | 0.8% | 0.2% | 36.0% | · | -37.3
COc1ccc2c(c1)C(=O)[C@H](OC(=O)NS(=O)(=O)c1ccc(F)cc1)[C@@H](c1ccc(OC)c(Br)c1)O2 | 0.6% | · | · | · | · | ·
CNc1nc2c(c(=O)n(C)c(=O)n2C)n1CC(O)COc1ccc(OC)cc1 (configuration not stated) | · | -2.4% | -7.1% | ? | · | -23.4
COc1ccc(NC(=O)Cn2ncc3c([nH]c4ccccc43)c2=O)cc1Cl | · | 3.9% | -3.4% | -3.5% | · | -12.9
COc1cccc(Nc2nc(-c3sc(NC(=O)CC(C)C)nc3C)cs2)c1 | 1.7% | -2.3% | -5.5% | -24.2% | 10.6% | 24.2
CCCOC(=O)c1ccc(NC(=O)c2ccccc2[N+](=O)[O-])cc1 | -17.2% | -0.2% | 1.3% | 43.2% | -9.4% | -99.7*
CC(=O)Nc1cc(-c2ccc(N3CCN(C)CC3)cc2)cn2c(-c3ccc(F)c(Cl)c3)cnc12 | · | · | 0.4% | -27.0% | 0.0% | -29.7
Cn1c(=O)c([N+](=O)[O-])c(-n2cnc3ccccc32)c2ccccc21 | -2.8% | 15.8µM* | -5.5% | ? | 0.0% | -1.2
CCOc1ccc(N2C(=O)CC(N3CCC(O)(c4ccc(Br)cc4)CC3)C2=O)cc1 (configuration not stated) | -0.2% | 0.0% | 1.8% | 0.0% | 35.5µM* | -28.8
COc1ccccc1CNS(=O)(=O)c1ccc2c(c1)NC(=O)CO2 | · | -6.6% | 0.0% | 17.1% | -4.6% | -24.5
Nc1ccnc2c1ncn2[C@@H]1O[C@H](CO)[C@@H](O)[C@H]1O | · | · | · | 6.5% | · | ·
O=C(COC(=O)CNC(=O)c1ccccc1)Nc1ccc(Cl)cn1 | · | · | 5.7% | -2.7% | -6.3% | -60.7*
O=C1CC(N2CCN(c3ccccc3Cl)CC2)C(=O)N1c1cccc(F)c1 (configuration not stated) | 3.4% | 39.8µM* | 2.1% | -26.3% | 35.5µM* | 45.6
O=C(COc1cccnc1[N+](=O)[O-])c1c[nH]c2ccccc12 | -7.1% | -28.1% | -2.4% | 16.7% | 3.5% | 0.0
CCOC(=O)N1CCC(NC(=O)c2c(C)nn(-c3cccc(C)c3)c2-n2cccc2)CC1 | · | 6.8% | 5.1%[15.4 µM] | -25.8% | · | 0.0
SMILES | Giardia FBPA inh | Sm TGR inh | TbPYK inhibitor | FMDV antiviral | RE007 growth inh | HCMV antiviral
CN(C)c1ccc(/C=C/c2cccc[n+]2[O-])cc1 | -11.1% | 0.9% | -18.4% | 5.0% | -2.5% | 135.2
CCN(CC)S(=O)(=O)c1ccc(C)c(C)c1 | 3.4% | 1.9% | -2.6% | 8.9% | 7.4% | -10.7
COc1ccc(Nc2c3c(nc4ccc(NC(=O)/C=C/c5cc(OC)c(OC)c(OC)c5)cc24)CCCC3)cc1OC | · | -0.5% | -5.1% | 0.0% | · | -102.4*
CC(=O)Nc1sc2c(c1C(c1cccs1)N1CCOCC1)CCCC2 (configuration not stated) | -11.3% | 22.4µM* | -13.3% | -30.3% | -0.9% | -16.0
Cc1cccc(N2C(=O)CSC23C(=O)N(Cc2cccc(C(F)(F)F)c2)c2ccccc23)c1 (configuration not stated) | · | 7.7% | 1.3% | ? | · | -69.7*
CCOC(=O)C1(CCc2ccccc2)CCN(Cc2csc(C(C)=O)c2)CC1 | -5.5% | 17.9% | 2.5% | 12.6µM* | -21.0% | ?
Cc1ccc(C(=O)O)cc1NC(=S)NC(=O)c1ccc(-c2ccccc2)cc1 | -0.3% | ? | -1.3% | 11.8% | 18.7% | 43.8
CC(O)(COc1ccccc1)c1ccc2c(c1)CN(Cc1ccccn1)CCO2 (configuration not stated) | · | · | · | -4.2% | · | ·
Cn1ncc(Oc2ccc([N+](=O)[O-])cc2)c(Cl)c1=O | 0.6% | 1.5% | 2.4% | 0.6% | 3.0% | -90.8*
C=CCn1c(SCC(=O)NCc2ccco2)nc2ccccc2c1=O | 6.0% | -18.3% | -1.2% | -8.6% | 23.0% | 18.6
O=C(c1ccccc1)c1nc[nH]c1C(=O)Nc1ccccc1 | -4.4% | 0.1% | -10.1% | 4.4% | 5.5% | -65.2*
O=C(CSc1ncccc1-c1nc2ccccc2[nH]1)NCc1ccco1 | -25.6% | 12.6µM* | -24.7% | 15.2% | -7.0% | 58.4
COc1ccc(NC(=O)COC(=O)/C=C/C(=O)OCC(=O)Nc2ccc(OC)c(Cl)c2)cc1Cl | 0.0% | ? | -16.8% | ? | · | -19.8
CCCC[n+]1c2ccccc2cc2ccccc21 | -22.2% | ? | -18.5% | 28.2µM* | · | ?
Brc1ccc2ncnc(Nc3cccc4ccccc34)c2c1 | ? | 5.0% | 12.2% | · | ? | -66.3*
CCn1c(Cc2c(C)[nH]c3ccccc23)nnc1SCC(N)=O | -2.5% | 44.7µM* | -12.2% | · | -2.7% | -26.3
N#CC1(c2ccccc2)CCN(C2CC(=O)N(c3cccc(F)c3)C2=O)CC1 (configuration not stated) | 1.8% | 44.7µM* | 1.3% | -26.9% | ? | -29.1
